The source made the active and inactive calls. How the source made its calls: active means hit-call score of the fitted dose curve at least 0.9, where 1 is the maximum; inactive means score below 0.9.

Data on 28 compounds can be found in PubChem BioAssay (EPA / NIEHS).

Read-out in the first test: Tissue Factor, F3 (gene 2152)
Nature of the test: BSK_CASM3C_TissueFactor: BioMAP Diversity Plus: CASM3C Assay for Tissue Factor Biomarker Activity (AID 2283052).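 Further: cell surface tissue factor protein level read by ELISA.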 The note with it: primary human coronary artery smooth muscle cells; actives raise or lower the signal.
`Nc1ccn([C@@H]2O[C@H](CO)[C@@H](O)[C@@H]2O)c(=O)n1`: the outcome was inactive.

As for `CCCCCCCCCCCCCCCCOS(=O)(=O)O`, the outcome was inactive.

As for `CC(C)CCCCCCOC(=O)C1CCCCC1C(=O)OCCCCCCC(C)C` (stereo not given), the outcome was inactive.

Turning to `O=C(O)[C@H](O)[C@@H](O)C(=O)O`, the outcome was inactive.

For the compound `O=c1[nH]cnc2c1ncn2[C@H]1CC[C@@H](CO)O1`, the outcome was inactive.

On to `OCC(CO)(CO)CO`, for which the outcome was inactive.

For the compound `O=C(O)c1cccc(C(=O)O)c1`, the AC50 was 0.357 µM (active).

Turning to `OC[C@H]1O[C@@H]2O[C@H]3[C@H](O)[C@@H](O)[C@@H](O[C@H]4[C@H](O)[C@@H](O)[C@@H](O[C@H]5[C@H](O)[C@@H](O)[C@@H](O[C@H]6[C@H](O)[C@@H](O)[C@@H](O[C@H]7[C@H](O)[C@@H](O)[C@@H](O[C@H]1[C@H](O)[C@H]2O)O[C@@H]7CO)O[C@@H]6CO)O[C@@H]5CO)O[C@@H]4CO)O[C@@H]3CO`, the outcome was inactive.

For the compound `CCOC(N)=O`, the result was inactive.

Read-out in another test: Urokinase-type plasminogen activator receptor (uPAR), PLAUR (gene 5329)
In words: BSK_CASM3C_uPAR: BioMAP Diversity Plus: CASM3C Assay for Urokinase-type plasminogen activator receptor (uPAR) Biomarker Activity (AID 2283054).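 Further: cell-surface uPAR protein level quantified by ELISA.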 The note with it: primary human coronary artery smooth muscle cells; actives raise or lower the signal.
As for `CC(C)CC(C)O` (stereo not given), the result was inactive.

As for `CCN(CC)C(=S)SSC(=S)N(CC)CC`, the AC50 is 31.1 µM (active).

Turning to `FC(F)C(F)(F)COCC1CO1` (stereo not given), the outcome was inactive.

For the compound `OCCC(F)(F)C(F)(F)C(F)(F)C(F)(F)F`, the result was inactive.

With `CCCCN1C(=O)[C@@H]([C@H](O)C2CCCCC2)NC(=O)C12CCN(Cc1ccc(Oc3ccc(C(=O)O)cc3)cc1)CC2`, the result was inactive.

In the case of `NC(=O)N1c2ccccc2C=Cc2ccccc21`, the result was inactive.

For `CC(C)c1nnc2ccc(-c3ocnc3-c3cc(F)ccc3F)cn12`, the result was inactive.

`O=S(=O)(O)CCC(F)(F)C(F)(F)C(F)(F)C(F)(F)C(F)(F)C(F)(F)F`: the result was inactive.

On to `FC(F)=C(F)C(F)(F)C(F)(F)C(F)(F)C(F)(F)C(F)(F)C(F)(F)F`, for which the result was inactive.

Turning to `Cc1ccc(S(=O)(=O)NC(=O)NN2CCCCCC2)cc1`, the outcome was inactive.

On to `NC(N)=O`, for which the outcome was inactive.

Turning to `CC[C@H](C)C(=O)O[C@H]1C[C@H](O)C=C2C=C[C@H](C)[C@H](CC[C@@H](O)C[C@@H](O)CC(=O)O)[C@H]21`, the outcome was inactive.

As for `CCCCCCCCN(C)C`, the result was inactive.

For `FC(F)(F)C(F)(F)C(F)(F)C(F)(F)C(F)(F)C(F)(F)I`, the outcome was inactive.

For `O=S(=O)(O)c1ccc(N=Nc2c(O)ccc3cc(S(=O)(=O)O)ccc23)cc1`, the result was inactive.

In the case of `CCCCCCOC(=O)CC(CC(=O)OCCCCCC)(OC(=O)CCC)C(=O)OCCCCCC`, the outcome was inactive.

Turning to `c1ccc2ncccc2c1`, the result was inactive.

As to `OC[C@H]1O[C@@](CO)(O[C@H]2O[C@H](CO)[C@@H](O)[C@H](O)[C@H]2O)[C@@H](O)[C@@H]1O`, the outcome was inactive.

As for `C[C@@H](Oc1ccc(CNC(=O)c2cccnc2Oc2ccc3c(c2)OCO3)c(F)c1)C(=O)O`, the result was inactive.

For `Nc1ccn([C@@H]2O[C@H](CO)[C@@H](O)[C@@H]2O)c(=O)n1`, the result was inactive.

For the compound `CCCCCCCCCCCCCCCCOS(=O)(=O)O`, the result was inactive.

As to `CC(C)CCCCCCOC(=O)C1CCCCC1C(=O)OCCCCCCC(C)C` (stereo not given), the outcome was inactive.

Consider `O=C(O)[C@H](O)[C@@H](O)C(=O)O`, for which the outcome was inactive.

Consider `O=c1[nH]cnc2c1ncn2[C@H]1CC[C@@H](CO)O1`, for which the outcome was inactive.

As to `OCC(CO)(CO)CO`, the result was inactive.

In the case of `O=C(O)c1cccc(C(=O)O)c1`, the result was inactive.

For the compound `OC[C@H]1O[C@@H]2O[C@H]3[C@H](O)[C@@H](O)[C@@H](O[C@H]4[C@H](O)[C@@H](O)[C@@H](O[C@H]5[C@H](O)[C@@H](O)[C@@H](O[C@H]6[C@H](O)[C@@H](O)[C@@H](O[C@H]7[C@H](O)[C@@H](O)[C@@H](O[C@H]1[C@H](O)[C@H]2O)O[C@@H]7CO)O[C@@H]6CO)O[C@@H]5CO)O[C@@H]4CO)O[C@@H]3CO`, the result was inactive.

Regarding `CCOC(N)=O`, the outcome was inactive.

Read-out in another test: Vascular cell adhesion molecule 1 (VCAM1), VCAM1 (gene 7412)
Nature of the test: BSK_CASM3C_VCAM1: BioMAP Diversity Plus: CASM3C Assay for Vascular cell adhesion molecule 1 (VCAM1) Biomarker Activity (AID 2283055).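 Further: VCAM-1 protein level quantified by ELISA on the cells.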 The note with it: primary human coronary artery smooth muscle cells; actives raise or lower the signal.
Consider `CC(C)CC(C)O` (stereo not given), for which the result was inactive.

`CCN(CC)C(=S)SSC(=S)N(CC)CC`: the AC50 is 30.6 µM (active).

On to `FC(F)C(F)(F)COCC1CO1` (stereo not given), for which the outcome was inactive.

In the case of `OCCC(F)(F)C(F)(F)C(F)(F)C(F)(F)F`, the outcome was inactive.

In the case of `CCCCN1C(=O)[C@@H]([C@H](O)C2CCCCC2)NC(=O)C12CCN(Cc1ccc(Oc3ccc(C(=O)O)cc3)cc1)CC2`, the outcome was inactive.

Regarding `NC(=O)N1c2ccccc2C=Cc2ccccc21`, the result was inactive.

For the compound `CC(C)c1nnc2ccc(-c3ocnc3-c3cc(F)ccc3F)cn12`, the AC50 was 0.354 µM (active).

As to `O=S(=O)(O)CCC(F)(F)C(F)(F)C(F)(F)C(F)(F)C(F)(F)C(F)(F)F`, the result was inactive.

For `FC(F)=C(F)C(F)(F)C(F)(F)C(F)(F)C(F)(F)C(F)(F)C(F)(F)F`, the outcome was inactive.

For the compound `Cc1ccc(S(=O)(=O)NC(=O)NN2CCCCCC2)cc1`, the result was inactive.

Regarding `NC(N)=O`, the outcome was inactive.

On to `CC[C@H](C)C(=O)O[C@H]1C[C@H](O)C=C2C=C[C@H](C)[C@H](CC[C@@H](O)C[C@@H](O)CC(=O)O)[C@H]21`, for which the outcome was inactive.

For the compound `CCCCCCCCN(C)C`, the result was inactive.

Turning to `FC(F)(F)C(F)(F)C(F)(F)C(F)(F)C(F)(F)C(F)(F)I`, the outcome was inactive.

For the compound `O=S(=O)(O)c1ccc(N=Nc2c(O)ccc3cc(S(=O)(=O)O)ccc23)cc1`, the result was inactive.

As to `CCCCCCOC(=O)CC(CC(=O)OCCCCCC)(OC(=O)CCC)C(=O)OCCCCCC`, the outcome was inactive.

With `c1ccc2ncccc2c1`, the outcome was inactive.

Turning to `OC[C@H]1O[C@@](CO)(O[C@H]2O[C@H](CO)[C@@H](O)[C@H](O)[C@H]2O)[C@@H](O)[C@@H]1O`, the result was inactive.

Take `C[C@@H](Oc1ccc(CNC(=O)c2cccnc2Oc2ccc3c(c2)OCO3)c(F)c1)C(=O)O`: the result was inactive.

As to `Nc1ccn([C@@H]2O[C@H](CO)[C@@H](O)[C@@H]2O)c(=O)n1`, the result was inactive.

`CCCCCCCCCCCCCCCCOS(=O)(=O)O`: the result was inactive.

As for `CC(C)CCCCCCOC(=O)C1CCCCC1C(=O)OCCCCCCC(C)C` (stereo not given), the result was inactive.

Consider `O=C(O)[C@H](O)[C@@H](O)C(=O)O`, for which the result was inactive.

Regarding `O=c1[nH]cnc2c1ncn2[C@H]1CC[C@@H](CO)O1`, the outcome was inactive.

Turning to `OCC(CO)(CO)CO`, the result was inactive.

Regarding `O=C(O)c1cccc(C(=O)O)c1`, the outcome was inactive.

With `OC[C@H]1O[C@@H]2O[C@H]3[C@H](O)[C@@H](O)[C@@H](O[C@H]4[C@H](O)[C@@H](O)[C@@H](O[C@H]5[C@H](O)[C@@H](O)[C@@H](O[C@H]6[C@H](O)[C@@H](O)[C@@H](O[C@H]7[C@H](O)[C@@H](O)[C@@H](O[C@H]1[C@H](O)[C@H]2O)O[C@@H]7CO)O[C@@H]6CO)O[C@@H]5CO)O[C@@H]4CO)O[C@@H]3CO`, the result was inactive.

Regarding `CCOC(N)=O`, the result was inactive.
